Assay results: PubChem BioAssay (NCATS)
Several values for one entry are separate records, joined by “and”; a condition that tells them apart may be missing. Equal values may be shown once. Records with an inconclusive call do not appear. Unmarked numbers belong to inactive results. Activity calls are given as the source filed them. The call rests on the fitted dose curve; in most records, active means well fitted curve in the direction sought with a large enough effect; inconclusive means small, poorly fitted or top-dose-only effect, or another doubt; inactive means no such curve, though single readings can be large; an effect the other way counts as inactive or inconclusive.

Experiments:
[1] = Viability qHTS for spleen associated tyrosine kinase inhibitor (SYKi) naive MV4-11 cells (AID 1963823); further: nearly all actives have a fitted effect of over 40% in size
Method in brief: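 qHTS, SYK inhibitor-naive MV4-11; 500 cells/well; 72 hr compound exposure, 37 C; CellTiter-Glo added, 10 min RT; luminescence read.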

[2] = Viability qHTS for spleen associated tyrosine kinase inhibitor (SYKi) drug resistant MV4-11 cells (AID 1963824); further: nearly all actives have a fitted effect of over 35% in size
Method in brief: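 SYK-inhibitor-resistant MV4-11 AML cells were seeded at 500 per well onto compound and cultured 72 hours (37 °C, 5% CO2). CellTiter-Glo was then added, and after 10 min at room temperature, luminescence gave viability.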

[3] = Quantitative highthroughput screen to assess conditional lethalithy of NOMO1 cells grown in RPMI1640 with untreated serum (RPMI+s) (AID 1963876); further: nearly all actives have a fitted effect of over 35% in size;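 on Viability: 100% = DMSO wells and 0% = empty wells without cells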
Method in brief: (§1)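 Each medium arm—HPLM with 10% dialyzed FBS, or RPMI1640 with 5 mM glucose and 10% untreated or dialyzed FBS—was screened against an 11-point, 3-fold compound titration for 48 h at 37 °C, with CellTiter-Glo luminescence as endpoint.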

[4] = Quantitative highthroughput screen to assess conditional lethalithy of NOMO1 cells grown in RPMI1640 with dialyzed fetal bovine serum (RPMI+ds) (AID 1963877); further: nearly all actives have a fitted effect of over 30% in size;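 on Viability: series mostly up to about 46 µM; 100% = DMSO control wells and 0% = empty wells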
Method in brief: as §1

[5] = Quantitative highthroughput screen to assess conditional lethalithy of NOMO1 cells grown in Human Plasma-Like Medium with dialyzed fetal bovine serum (HPLM+ds) (AID 1963878); further: nearly all actives have a fitted effect of over 35% in size;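 on Viability: 100% = DMSO wells and 0% = empty wells on each plate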
Method in brief: as §1

[6] = Quantitative highthroughput screen to assess conditional lethalithy of P12 Ichikawa cells grown in Human Plasma-Like Medium with dialyzed fetal bovine serum (HPLM+ds) (AID 1963879); conditions: Potency: viability; further: nearly all actives have a fitted effect of over 35% in size; on Viability: series mostly up to about 46 µM
Method in brief: as §1

[7] = Quantitative highthroughput screen to assess conditional lethalithy of P12 Ichikawa cells grown in RPMI1640 with dialyzed fetal bovine serum (RPMI+ds) (AID 1963880); conditions: Potency: P12-Ichikawa viability; further: nearly all actives have a fitted effect of over 35% in size;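 on Viability: 100% = DMSO wells and 0% = empty wells on each plate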
Method in brief: as §1

[8] = Quantitative highthroughput screen to assess conditional lethalithy of P12 Ichikawa cells grown in RPMI1640 with untreated serum (RPMI+s) (AID 1963881); conditions: Potency: viability; further: nearly all actives have a fitted effect of over 35% in size;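 on Viability: series mostly up to about 46 µM; 100% = DMSO wells and 0% = empty wells without cells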
Method in brief: as §1

[9] = Quantitative highthroughput screen to assess conditional lethalithy of SEM cells grown in Human Plasma-Like Medium with dialyzed fetal bovine serum (HPLM+ds) (AID 1963882); further: nearly all actives have a fitted effect of over 35% in size; on Viability: series mostly up to about 46 µM
Method in brief: as §1

[10] = Quantitative highthroughput screen to assess conditional lethalithy of SEM cells grown in RPMI1640 with unreated serum (RPMI+s) (AID 1963883); further: nearly all actives have a fitted effect of over 35% in size;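 on Viability: 100% = DMSO wells and 0% = empty wells without cells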
Method in brief: as §1

[11] = Quantitative highthroughput screen to assess conditional lethalithy of SEM cells grown in RPMI1640 with dialyzed fetal bovine serum (RPMI+ds) (AID 1963884); further: nearly all actives have a fitted effect of over 35% in size;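 on Viability: series mostly up to about 46 µM; 100% = DMSO control wells and 0% = empty wells without cells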
Method in brief: as §1

[12] = Cellular viability qHTS for adrenocortical cancer (ACC) cell line SW-13 (AID 1963989); conditions: SW-13 ACC cells viability, CellTiter-Glo, 48 h; activity (max response): stronger effect = lower value; further: nearly all actives have a fitted effect of over 65% in size;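 on activity (max response): cells grown in serum-free medium with ITS supplement; on the % scale 0 is the no-effect control and ±100 the full control effect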
Method in brief: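 Compound titrations (up to 46 uM final, in DMSO) were applied to SW-13 cells for 48 h at 37C/5% CO2. Reading used CellTiter-Glo after 20 min at room temperature; fitted curves yielded IC50 and efficacy.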

[13] = Cellular viability qHTS for adrenocortical cancer (ACC) cell line NCI-H295R (AID 1963990); further: nearly all actives have a fitted effect of over 60% in size
Method in brief: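 Readout: CellTiter-Glo luminescence, 20 min RT. Exposure: 48 h, 37C/5% CO2. Cells: NCI-H295R, ITS-DMEM serum-free. Range: up to 46 uM. Analysis: 4PL fit, IC50 plus efficacy.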
Potency means the concentration at half of the fitted maximal effect.

## OCCCNc1cc(-c2ccnc(Nc3cccc(Cl)c3)n2)ccn1
[1]
  Potency: 82 nM (active) and 83.3 nM (active)
[2]
  Potency: 58 nM (active) and 66.1 nM (active)
[3]
  Potency: 187 nM (active)
[4]
  Potency: 209 nM (active)
[5]
  Potency: 235 nM (active)
[6]
  Potency: 662 nM (active)
[7]
  Potency: 469 nM (active)
[8]
  Potency: 526 nM (active)
[9]
  Potency: 166 nM (active)
[10]
  Potency: 235 nM (active)
[11]
  Potency: 209 nM (active)
[12]
  Potency: 447 nM (active)
[13]
  Potency: 316 nM (active)

## OC[C@@H](O)[C@@H](O)[C@H](O)[C@@H](O)CO
[1]
  Potency: inactive
[2]
  Potency: inactive
[3]
  Potency: inactive
[4]
  Potency: inactive
[5]
  Potency: inactive
[6]
  Potency: inactive
[7]
  Potency: inactive
[8]
  Potency: inactive
[9]
  Potency: inactive
[10]
  Potency: inactive
[11]
  Potency: inactive
[12]
  activity (max response): 3.97%

## CC(=O)Nc1ccc([C@H](C)C(=O)Nc2ncc(C(C)C)s2)cc1
[1]
  Potency: 1.66 µM (active)
[2]
  Potency: 4.61 µM (active)
[3]
  Potency: 4690 nM (active)
[4]
  Potency: 8330 nM (active)
[5]
  Potency: 7430 nM (active)
[6]
  Potency: 11800 nM (active)
[7]
  Potency: 10500 nM (active)
[8]
  Potency: 11800 nM (active)
[9]
  Potency: 6620 nM (active)
[10]
  Potency: 7430 nM (active)
[11]
  Potency: 7430 nM (active)
[12]
  Potency: 1260 nM (active)

## O=C(C1CC1)N1CC[C@@H](Cc2n[nH]c(=O)n2-c2ccc(-c3ccc4occc4c3)cc2)C1
[1]
  Potency: inactive
[2]
  Potency: 18.6 µM (active)
[3]
  Potency: inactive
[4]
  Potency: inactive
[5]
  Potency: inactive
[6]
  Potency: inactive
[7]
  Potency: inactive

## CCC(=O)N1CCN(c2ccc(-n3c(=O)ccc4cnc5ccc(-c6cnc7ccccc7c6)cc5c43)cc2C(F)(F)F)CC1
[1]
  Potency: 42.2 nM (active) and 36.2 nM (active)
[2]
  Potency: 59.6 nM (active) and 102 nM (active)
[3]
  Potency: 132 nM (active)

## CC[C@@]1(O)C(=O)OCc2c1cc1n(c2=O)Cc2cc3c(CN(C)C)c(O)ccc3nc2-1
[1]
  Potency: 59.6 nM (active) and 58 nM (active)
[2]
  Potency: 0.0332 µM (active)
[3]
  Potency: 526 nM (active)
[4]
  Potency: 526 nM (active)
[5]
  Potency: 332 nM (active)
[6]
  Potency: 105 nM (active)
[7]
  Potency: 74.3 nM (active)
[8]
  Potency: 74.3 nM (active)
[9]
  Potency: 166 nM (active)
[10]
  Potency: 93.5 nM (active)
[11]
  Potency: 105 nM (active)
[12]
  Potency: 562 nM (active)

## CC1(C)CNc2cc(NC(=O)c3cccnc3NCc3ccncc3)ccc21
[1]
  Potency: 2.31 µM (active)
[2]
  Potency: 5.17 µM (active) and 5.9 µM (active)
[3]
  Potency: inactive
[4]
  Potency: inactive
[5]
  Potency: inactive
[6]
  Potency: inactive
[7]
  Potency: inactive
[8]
  Potency: inactive

## COc1cccc2c1C(=O)c1c(O)c3c(c(O)c1C2=O)C[C@@](O)(C(=O)CO)C[C@@H]3O[C@H]1C[C@H](N)[C@@H](O)[C@H](C)O1
[1]
  Potency: 0.0661 µM (active)
[2]
  Potency: 0.0525 µM (active)
[3]
  Potency: 2960 nM (active)
[4]
  Potency: 2960 nM (active)
[5]
  Potency: 3320 nM (active)
[6]
  Potency: 2960 nM (active)
[7]
  Potency: 2960 nM (active)
[8]
  Potency: 2960 nM (active)
[9]
  Potency: 2640 nM (active)
[10]
  Potency: 1480 nM (active)
[11]
  Potency: 2640 nM (active)
[12]
  Potency: 1120 nM (active)
[13]
  Potency: 8910 nM (active)
